Drawing on the OligoGym collection, this text covers sensor-assay potency score (higher = more potent) for 23 sequences.
Note: reference of the scale not given here.

One test deals with XAGE3. As to the kind of experiment: pooled miR-30 sensor sort-seq; sequence = guide strand. As to conditions: shRNA.
For TTTAAGTCAAATATCTTAGATA, the sensor-assay potency score (higher = more potent) is -0.923.

With TCTTCTTCTCTCTCCTGACCAG, the sensor-assay potency score (higher = more potent) was -1.02.

For the sequence TCTCCTGACCAGGTGCAGGATC, the sensor-assay potency score (higher = more potent) is -0.873.

With TTGAGTCTCAGCTGCACCCTGA, the sensor-assay potency score (higher = more potent) is -0.3.

For the sequence TGATCTTCTTCTCTCTCCTGAC, the sensor-assay potency score (higher = more potent) is -1.05.

Turning to TGGTACACTTCTCCTCGGCCTA, the sensor-assay potency score (higher = more potent) is -1.1.

Consider TTCCTCTTGCTGAGGCTCCTCA, for which the sensor-assay potency score (higher = more potent) was -0.958.

With TTCTTCTCTCTCCTGACCAGGT, the sensor-assay potency score (higher = more potent) was -0.766.

TTTCAGTTGGTGGTTCCTCTTG: the sensor-assay potency score (higher = more potent) was -0.62.

Take TCTCTCTCCTGACCAGGTGCAG: the sensor-assay potency score (higher = more potent) was -1.38.

Take TGCACCCTGATCTTCTTCTCTC: the sensor-assay potency score (higher = more potent) is -0.916.

For another test, the target named is XAGE5. The test is described as above. The conditions noted are these: shRNA.
TTCAGTTGGTGGTTCTTCTTGT showed a sensor-assay potency score (higher = more potent) of 0.414.

Consider AAGTCGTAAACATCGTCTTGGT, for which the sensor-assay potency score (higher = more potent) was -0.56.

In the case of TTAGGCACTTGAATCTCAGCTG, the sensor-assay potency score (higher = more potent) amounted to 0.649.

With TGAGCAAGTCGTAAACATCGTC, the sensor-assay potency score (higher = more potent) is -0.511.

Turning to TATCTCCGCATTCATCCCCAGT, the sensor-assay potency score (higher = more potent) was -1.35.

In the case of TCATCTTCTCTCTTCTGACCAG, the sensor-assay potency score (higher = more potent) was -0.307.

On to TTTTAAATTGCTCTGATTTTGG, for which the sensor-assay potency score (higher = more potent) was -0.858.

In the case of TTCTTCTTGTTGAGGCTCTGGC, the sensor-assay potency score (higher = more potent) is -0.323.

As for CAAGTCGTAAACATCGTCTTGG, the sensor-assay potency score (higher = more potent) was -0.817.

As for TTTCAGTTGGTGGTTCTTCTTG, the sensor-assay potency score (higher = more potent) was -0.699.

With TAGGCACTTGAATCTCAGCTGC, the sensor-assay potency score (higher = more potent) is -0.239.

For the sequence TTGGTGGTTCTTCTTGTTGAGG, the sensor-assay potency score (higher = more potent) was -1.63.
